Measured values as given in the supplement of paper PMC8728848.
Many of the other results were omitted from the sample, so the strongest signals are more common in it than they were.

What was measured:
Experiment in all cases: glycan array binding signal (z-score within array); higher = stronger binding
Conditions in all cases: glycan notation: IUPAC condensed, linker removed
Fuc(a1-2)Gal(b1-3)GalNAc = biological target: Fuc(a1-2)Gal(b1-3)GalNAc
Procedure, shortened: (§1)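 Arrays were curated from the Consortium for Functional Glycomics database, 3228 in total, and kept only where the protein sequence was available. Binding is expressed as a within-array Z-score. This score was averaged across arrays of the same protein sequence at different concentrations or buffers and across linkers, and negative values can be read as non-binding.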

[1] = biological target: Fuc(a1-2)Gal(b1-3)GlcNAc(b1-3)[Fuc(a1-3)[Gal(b1-4)]GlcNAc(b1-6)]Gal(b1-4)Glc
Procedure, shortened: as §1

[2] = biological target: Fuc(a1-2)Gal(b1-3)[Fuc(a1-4)]GlcNAc(b1-2)Man(a1-3)[Fuc(a1-2)Gal(b1-3)[Fuc(a1-4)]GlcNAc(b1-2)Man(a1-6)]Man(b1-4)GlcNAc(b1-4)GlcNAc
Procedure, shortened: as §1

[3] = biological target: Fuc(a1-2)Gal(b1-3)[Fuc(a1-4)]GlcNAc(b1-3)[Gal(b1-4)GlcNAc(b1-6)]Gal(b1-4)Glc
Procedure, shortened: as §1

Fuc(a1-2)Gal(b1-4)Glc = biological target: Fuc(a1-2)Gal(b1-4)Glc
Procedure, shortened: as §1

[4] = biological target: Fuc(a1-2)Gal(b1-4)[Fuc(a1-3)]GlcNAc(b1-2)Man(a1-3)[Fuc(a1-2)Gal(b1-4)[Fuc(a1-3)]GlcNAc(b1-2)Man(a1-6)]Man(b1-4)GlcNAc(b1-4)GlcNAc
Procedure, shortened: as §1

[5] = biological target: Fuc(a1-2)[Gal(a1-3)]Gal(b1-4)GlcNAc
Procedure, shortened: as §1

[6] = biological target: Fuc(a1-2)[GalNAc(a1-3)]Gal(b1-3)GlcNAc(b1-2)Man(a1-3)[Fuc(a1-2)[GalNAc(a1-3)]Gal(b1-3)GlcNAc(b1-2)Man(a1-6)]Man(b1-4)GlcNAc(b1-4)GlcNAc
Procedure, shortened: as §1

[7] = biological target: Fuc(a1-2)[GalNAc(a1-3)]Gal(b1-4)GlcNAc(b1-3)Gal(b1-4)GlcNAc
Procedure, shortened: as §1

[8] = biological target: Fuc(a1-2)[GalNAc(a1-4)]Gal(b1-4)GlcNAc
Procedure, shortened: as §1

[9] = biological target: Fuc(a1-3)[Gal(b1-4)]GlcNAc(b1-3)GalNAc
Procedure, shortened: as §1

Gal(a1-3)Gal(b1-4)GlcNAc = biological target: Gal(a1-3)Gal(b1-4)GlcNAc
Procedure, shortened: as §1

[10] = biological target: Gal(a1-3)Gal(b1-4)[Fuc(a1-3)]GlcNAc(b1-2)Man(a1-3)[Gal(a1-3)Gal(b1-4)[Fuc(a1-3)]GlcNAc(b1-2)Man(a1-6)]Man(b1-4)GlcNAc(b1-4)GlcNAc
Procedure, shortened: as §1

Gal(a1-3)GalNAc = biological target: Gal(a1-3)GalNAc
Procedure, shortened: as §1

[11] = biological target: Gal(a1-4)Gal(b1-3)GlcNAc(b1-2)Man(a1-3)[Gal(a1-4)Gal(b1-3)GlcNAc(b1-2)Man(a1-6)]Man(b1-4)GlcNAc(b1-4)GlcNAc
Procedure, shortened: as §1

[12] = biological target: Gal(b1-3)GlcNAc(b1-2)Man(a1-3)[Gal(b1-3)GlcNAc(b1-2)Man(a1-6)]Man(b1-4)GlcNAc(b1-4)GlcNAc
Procedure, shortened: as §1

[13] = biological target: Gal(b1-3)GlcNAc(b1-3)Gal(b1-4)GlcNAc(b1-6)[Gal(b1-3)GlcNAc(b1-3)]Gal(b1-4)Glc
Procedure, shortened: as §1

[14] = biological target: Gal(b1-3)[Fuc(a1-4)]GlcNAc(b1-3)Gal(b1-4)GlcNAc
Procedure, shortened: as §1

Gal(b1-4)Glc6S = biological target: Gal(b1-4)Glc6S
Procedure, shortened: as §1

[15] = biological target: Gal(b1-4)GlcNAc(b1-3)Gal(b1-4)GlcNAc
Procedure, shortened: as §1

[16] = biological target: Gal(b1-4)GlcNAc(b1-3)[Gal(b1-4)GlcNAc(b1-6)]GalNAc
Procedure, shortened: as §1

[17] = biological target: GalNAc(b1-3)Gal(a1-6)Gal(b1-4)Glc
Procedure, shortened: as §1

[18] = biological target: GlcNAc(b1-2)Man(a1-3)[GlcNAc(b1-2)Man(a1-6)]Man(b1-4)GlcNAc(b1-4)GlcNAc
Procedure, shortened: as §1

GlcNAc(b1-3)Man = biological target: GlcNAc(b1-3)Man
Procedure, shortened: as §1

Kdn(a2-3)Gal(b1-4)Glc = biological target: Kdn(a2-3)Gal(b1-4)Glc
Procedure, shortened: as §1

[19] = biological target: Man(a1-2)Man(a1-3)[Man(a1-2)Man(a1-6)]Man
Procedure, shortened: as §1

Man(a1-3)[Man(a1-6)]Man = biological target: Man(a1-3)[Man(a1-6)]Man
Procedure, shortened: as §1

[20] = biological target: Neu5Ac(a2-3)Gal(b1-3)GalNAc(b1-4)[Neu5Ac(a2-3)]Gal(b1-4)Glc
Procedure, shortened: as §1

Neu5Ac(a2-3)Gal(b1-4)Glc = biological target: Neu5Ac(a2-3)Gal(b1-4)Glc
Procedure, shortened: as §1

[21] = biological target: Neu5Ac(a2-3)Gal(b1-4)GlcNAc(b1-3)Gal(b1-4)GlcNAc
Procedure, shortened: as §1

Man(a1-2)Man(a1-3)Man = biological target: Man(a1-2)Man(a1-3)Man
Procedure, shortened: as §1

[22] = biological target: Man(a1-2)Man(a1-6)[Man(a1-3)]Man(a1-6)[Man(a1-2)Man(a1-2)Man(a1-3)]Man
Procedure, shortened: as §1

[23] = biological target: Neu5Ac(a2-3)Gal(b1-3)GlcNAc(b1-2)Man
Procedure, shortened: as §1

[24] = biological target: Neu5Ac(a2-3)Gal(b1-3)GlcNAc(b1-2)Man(a1-3)[GlcNAc(b1-4)][Neu5Ac(a2-3)Gal(b1-3)GlcNAc(b1-2)Man(a1-6)]Man(b1-4)GlcNAc(b1-4)GlcNAc
Procedure, shortened: as §1

[25] = biological target: Neu5Ac(a2-3)Gal(b1-3)[Neu5Ac(a2-6)]GlcNAc(b1-3)[Fuc(a1-3)[Gal(b1-4)]GlcNAc(b1-6)]Gal(b1-4)Glc
Procedure, shortened: as §1

[26] = biological target: Neu5Ac(a2-3)Gal(b1-4)GlcNAc(b1-2)Man(a1-3)[GlcNAc(b1-4)][Neu5Ac(a2-3)Gal(b1-4)GlcNAc(b1-2)Man(a1-6)]Man(b1-4)GlcNAc(b1-4)GlcNAc
Procedure, shortened: as §1

[27] = biological target: Neu5Ac(a2-3)Gal(b1-4)GlcNAc(b1-3)Gal(b1-4)GlcNAc(b1-3)Gal(b1-4)GlcNAc(b1-2)Man(a1-3)[Neu5Ac(a2-3)Gal(b1-4)GlcNAc(b1-3)Gal(b1-4)GlcNAc(b1-3)Gal(b1-4)GlcNAc(b1-2)Man(a1-6)]GalNAc
Procedure, shortened: as §1

[28] = biological target: Neu5Ac(a2-3)Gal(b1-4)GlcNAc(b1-3)Gal(b1-4)GlcNAc(b1-6)[Gal(b1-3)]GalNAc
Procedure, shortened: as §1

[29] = biological target: Neu5Ac(a2-3)Gal(b1-4)GlcNAc(b1-6)GalNAc
Procedure, shortened: as §1

[30] = biological target: Neu5Ac(a2-3)Gal(b1-4)GlcNAc(b1-6)[Gal(b1-3)]GalNAc
Procedure, shortened: as §1

[31] = biological target: Neu5Ac(a2-3)[GalNAc(b1-4)]Gal(b1-4)GlcNAc
Procedure, shortened: as §1

[32] = biological target: Neu5Ac(a2-3)[Neu5Ac(a2-6)]GalNAc
Procedure, shortened: as §1

Neu5Ac(a2-6)Gal(b1-4)Glc = biological target: Neu5Ac(a2-6)Gal(b1-4)Glc
Procedure, shortened: as §1

[33] = biological target: Neu5Ac(a2-6)Gal(b1-4)GlcNAc(b1-2)Man(a1-3)[Neu5Ac(a2-6)Gal(b1-4)GlcNAc(b1-2)Man(a1-6)]Man(b1-4)GlcNAc(b1-4)[Fuc(a1-6)]GlcNAc
Procedure, shortened: as §1

[34] = biological target: Neu5Ac(a2-6)Gal(b1-4)GlcNAc(b1-2)Man(a1-6)[Man(a1-3)]Man(b1-4)GlcNAc(b1-4)GlcNAc
Procedure, shortened: as §1

[35] = biological target: Neu5Ac(a2-6)Gal(b1-4)GlcNAc(b1-2)[Neu5Ac(a2-6)Gal(b1-4)GlcNAc(b1-4)]Man(a1-3)[GlcNAc(b1-4)][Neu5Ac(a2-6)Gal(b1-4)GlcNAc(b1-2)[Neu5Ac(a2-6)Gal(b1-4)GlcNAc(b1-6)]Man(a1-6)]Man(b1-4)GlcNAc(b1-4)GlcNAc
Procedure, shortened: as §1

[36] = biological target: Neu5Ac(a2-6)Gal(b1-4)GlcNAc(b1-3)Gal(b1-3)GlcNAc
Procedure, shortened: as §1

[37] = biological target: Neu5Ac(a2-6)Gal(b1-4)GlcNAc(b1-3)Gal(b1-4)GlcNAc(b1-3)Gal(b1-4)GlcNAc(b1-2)Man(a1-3)[Neu5Ac(a2-6)Gal(b1-4)GlcNAc(b1-3)Gal(b1-4)GlcNAc(b1-3)Gal(b1-4)GlcNAc(b1-2)Man(a1-6)]GalNAc
Procedure, shortened: as §1

[38] = biological target: Neu5Gc(a2-3)Gal(b1-3)[Fuc(a1-4)]GlcNAc
Procedure, shortened: as §1

B1: SAG3 (Toxoplasma gondii), Q9BJ39 (protein)
chain: MQLWRRRAAGPASLGRQSLPLGCFFAAFGLCVLSAILGTGERGLFVAAGNSRRKITYFGTLTQKAPNWYRCSSTRAKEEVVGHVTLNKEHPDMTIECVDDGLGGEFLPLEGARSSYPRVCHIDAKDQDDCERNRGFLTDYIPGAKQYWYKIEKVEQNGEQSVLYKFTVPWILLPPAKQRYKVGCRYPNHEYCFVEVTVEPTPPMVEGKRVTCGYSESGPVNLEVDLSKNANFIEIRCGEQHHPQPSTYTLQYCSGDSVDPQKCSPQSLTNIFYDYSSSWWKGKLNGPDGATLTIPPGGFPEEDKSFLVGCSLTVDGPPFCNVKVRVAGNPRKWERGGGGHPGSGGLQPGTDGETQAGTGSSAGASSRMASVALAFLLGLLVHVAA
glycan array binding signal (z-score) (Fuc(a1-2)Gal(b1-3)GalNAc): -0.359
glycan array binding signal (z-score) [1]: 0.235
glycan array binding signal (z-score) [2]: 6.32
glycan array binding signal (z-score) [3]: 0.4
glycan array binding signal (z-score) (Fuc(a1-2)Gal(b1-4)Glc): -0.397
glycan array binding signal (z-score) [4]: 2.31
glycan array binding signal (z-score) [5]: 0.112
glycan array binding signal (z-score) [6]: -0.473
glycan array binding signal (z-score) [7]: -0.084
glycan array binding signal (z-score) [8]: -0.046
glycan array binding signal (z-score) [9]: 2.86
glycan array binding signal (z-score) (Gal(a1-3)Gal(b1-4)GlcNAc): -0.223
glycan array binding signal (z-score) [10]: 4.74
glycan array binding signal (z-score) (Gal(a1-3)GalNAc): -0.176
glycan array binding signal (z-score) [11]: -0.051
glycan array binding signal (z-score) [12]: 0.157
glycan array binding signal (z-score) [13]: 0.551
glycan array binding signal (z-score) [14]: -0.077
glycan array binding signal (z-score) (Gal(b1-4)Glc6S): -0.304
glycan array binding signal (z-score) [15]: 0.013
glycan array binding signal (z-score) [16]: -0.475
glycan array binding signal (z-score) [17]: -0.162
glycan array binding signal (z-score) [18]: -0.352
glycan array binding signal (z-score) (GlcNAc(b1-3)Man): 0.13
glycan array binding signal (z-score) (Kdn(a2-3)Gal(b1-4)Glc): 0.107
glycan array binding signal (z-score) [19]: -0.088
glycan array binding signal (z-score) (Man(a1-3)[Man(a1-6)]Man): 0.34
glycan array binding signal (z-score) [20]: -0.184
glycan array binding signal (z-score) (Neu5Ac(a2-3)Gal(b1-4)Glc): -0.168
glycan array binding signal (z-score) [21]: -0.053

B2: Als3-N (Candida albicans) (protein)
chain: KTITGVFNSFNSLTWSNAATYNYKGPGTPTWNAVLGWSLDGTSASPGDTFTLNMPCVFKFTTSQTSVDLTAHGVKYATCQFQAGEEFMTFSTLTCTVSNTLTPSIKALGTVTLPLAFNVGGTGSSVDLEDSKCFTAGTNTVTFNDGGKKISINVDFERSNVDPKGYLTDSRVIPSLNKVSTLFVAPQCANGYTSGTMGFANTYGDVQIDCSNIHVGITKGLNDWNYPVSSESFSYTKTCSSNGIFITYKNVPAGYRPFVDAYISATDVNSYTLSYANEYTCAGGYWQRAPFTLRWTGYRNSDAGSNGIVIVATTRTVTDSTTAVTTLPFDPNRDKTKTIEILKPIPTTTITTSYVGVTTSYLTKTAPIGETATVIVDIPYHTTTTVTSKWTGTITSTTTHTNPTDSIDTVIVQVP
glycan array binding signal (z-score) (Man(a1-2)Man(a1-3)Man): -0.226
glycan array binding signal (z-score) [22]: -0.361
glycan array binding signal (z-score) [23]: -0.29
glycan array binding signal (z-score) [24]: -0.11
glycan array binding signal (z-score) [25]: -0.237
glycan array binding signal (z-score) [26]: -0.08
glycan array binding signal (z-score) [27]: 4.72
glycan array binding signal (z-score) [28]: 0.08
glycan array binding signal (z-score) [29]: -0.202
glycan array binding signal (z-score) [30]: -0.233
glycan array binding signal (z-score) [31]: 2.21
glycan array binding signal (z-score) [32]: -0.049
glycan array binding signal (z-score) (Neu5Ac(a2-6)Gal(b1-4)Glc): -0.187
glycan array binding signal (z-score) [33]: -0.102
glycan array binding signal (z-score) [34]: -0.309
glycan array binding signal (z-score) [35]: -0.151
glycan array binding signal (z-score) [36]: -0.283
glycan array binding signal (z-score) [37]: 2.56
glycan array binding signal (z-score) [38]: -0.341
